Test results as given in PubChem BioAssay (NCATS).
Records with an inconclusive call do not appear. Activity calls are given as the source filed them. Unless noted, calls come from the whole dose curve; as a rule, active = well fitted curve in the direction sought with a large enough effect; inconclusive = small, poorly fitted or top-dose-only effect, or another doubt; inactive = no such curve, though single readings can be large; an effect the other way counts as inactive or inconclusive.

What was measured:
[1] = molecular target: Mitogen-activated protein kinase 10 (Mus musculus) (UniProt Q61831); assay: JNK3 AlphaScreen Assay (AID 530; active = well fitted curve in either direction with a large enough effect, not every such curve was filed as active;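 note: kinase came from lysate of stimulated human HepG2 cells; signal reports phosphorylation of biotinylated GST-cJun 1-79 at Ser73 with 10 µM ATP; % is set by controls: 0 for no effect and ±100 for the full control effect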)
Summary of the method: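 Room-temperature AlphaScreen kinase assay; pre-activated HepG2 lysate as JNK3 source, biotin-GST-cJun(1-79) substrate, 10 uM ATP, compound 15 min preincubation.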

[2] = Cell Viability - N2a (AID 540); conditions: N2a mouse neuroblastoma cell viability; activity change, negative = cytotoxicity: at 92.2 µM (top of the series);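 note: cells exposed to compound for 40 h at 37 °C; nearly all actives have a fitted effect of over 45% in size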; note: potency is the fitted concentration of half-maximal effect;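 for activity change, negative = cytotoxicity: plate controls were DMSO alone for no effect and tamoxifen control for full effect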
Summary of the method: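 First, 1500 N2a cells per well incubate 5 hr at 37 °C; next, compounds are added and incubated 40 hr at 37 °C; finally CellTiter-Glo is added and luminescence read after 20 min, with AC50 derived by Hill modeling.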

[3] = Cell Viability - NIH 3T3 (AID 541); conditions: NIH 3T3 cell viability, qHTS; activity change, negative = cytotoxicity: at 92.2 µM (top of the series); note: nearly all actives have a fitted effect of over 25% in size; note: potency is the fitted concentration of half-maximal effect;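 for activity change, negative = cytotoxicity: plate controls were DMSO alone for no effect and tamoxifen positive control for full effect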
Summary of the method: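 AC50 values reflect concentration-dependent loss of intracellular ATP in NIH 3T3 cells after 40 hr treatment in complete culture medium, quantified by luciferase-based luminescence.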

[4] = Cell Viability - HUV-EC-C (AID 542); note: nearly all actives have a fitted effect of over 35% in size; note: potency is the fitted concentration of half-maximal effect; for activity change, negative = cytotoxicity: % is set by controls: 0 for no effect and ±100 for the full control effect
Summary of the method: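 Decrease in cellular ATP, quantified by luciferase luminescence, reflects toxicity in normal human vascular endothelial HUV-EC-C cells given compound for 40 hr in complete culture medium. Values are AC50s from concentration-response curves.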

[5] = Cell Viability - H-4-II-E (AID 543); note: nearly all actives have a fitted effect of over 35% in size; note: potency is the fitted concentration of half-maximal effect
Summary of the method: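 Here, cytotoxicity is measured in the rat hepatoma line H-4-II-E as loss of intracellular ATP after 40 hr compound treatment, detected by luciferase luminescence.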

[6] = Cell Viability - SH-SY5Y (AID 544); note: nearly all actives have a fitted effect of over 55% in size; note: potency is the fitted concentration of half-maximal effect
Summary of the method: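 Cytotoxicity is scored as a concentration-dependent fall in intracellular ATP in human SH-SY5Y cells treated 40 hr in complete culture medium. Potency is expressed as AC50 from a Hill equation fit.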

[7] = Cell Viability - Renal Proximal Tubule (AID 545); conditions: renal proximal tubule cells viability; activity change, negative = cytotoxicity: at 91.7 µM (top of the series);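 note: 0% = DMSO only and -100% = 100 µM tamoxifen; nearly all actives have a fitted effect of over 40% in size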
Summary of the method: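 In this qHTS format, normal rat kidney-derived proximal tubule cells in complete culture medium receive compound titrations, then sit 40 hours at 37 °C before luciferase-based ATP quantitation; potency is reported as AC50 from concentration-response curves.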

[8] = Cell Viability - Mesenchymal (AID 546);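 note: cells exposed to compound for 40 hours before reading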; note: potency is the fitted concentration of half-maximal effect;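 for activity change, negative = cytotoxicity: 0% = DMSO only and -100% = 100 µM tamoxifen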
Summary of the method: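 AC50 values reflect the drop in intracellular ATP in a human kidney mesenchymal line derived from normal glomeruli. Treatment lasts 40 hr at 37 °C in complete medium, and the signal comes from CellTiter-Glo luminescence.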

[9] = Cellular Toxicity (caspase-3) HepG2 (AID 654);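 note: cells exposed to compound for 16 hours before reading; 0% = DMSO alone and 100% = caspase signal from 100 µM tamoxifen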
Summary of the method: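 qHTS, HepG2, 1500 cells/well, complete medium; cpd 16 h 37 °C; Caspase-Glo 3/7, 20 min RT; lum. Norm: DMSO vs 100 uM tamoxifen; AC50 Hill fit.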

[10] = Cellular Toxicity (caspase-3) Jurkat (AID 655);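 note: cells exposed to compound for 16 h at 37 °C before reading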
Summary of the method: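 qHTS in human Jurkat T-cell leukemia line: 16 hr compound treatment at 37 °C, caspase-3/7 activity measured by Caspase-Glo luminescence. AC50 derived from Hill equation.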

[11] = Cellular Toxicity (caspase-3) HUV-EC-C (AID 656);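 note: 0% = DMSO basal and 100% = 100 µM tamoxifen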
Summary of the method: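 Concentration-dependent caspase 3/7 induction was assessed in HUV-EC-C cells exposed for 16 hours. Data scaled between DMSO and tamoxifen (100 uM) controls.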

[12] = Cellular Toxicity (caspase-3) SHSY5Y (AID 657);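 note: cells exposed to compound for 16 hours at 37 °C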
Summary of the method: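 Readout: caspase-cleaved peptide-aminoluciferin substrate driving luciferase light in SH-SY5Y neuroblastoma cells after 16 h treatment. Response normalized to DMSO and 10 uM staurosporine controls.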

[13] = Cellular Toxicity (caspase-3) BJ (AID 658); conditions: Potency: caspase-3 activation;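 note: 0% = DMSO basal and 100% = 10 µM staurosporine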
Summary of the method: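 Readout: Caspase-Glo 3/7 luminescence increase in BJ cells after 16 hr treatment at 37 °C. Staurosporine and tamoxifen served as positive controls; AC50 values came from Hill modelling of data normalized to DMSO and 10 uM staurosporine.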

[14] = Cellular Toxicity (caspase-3) MRC-5 (AID 659); conditions: Potency: caspase-3 activation;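 note: cells exposed to compound for 16 h at 37 °C; 0% = DMSO basal and 100% = 10 µM staurosporine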
Summary of the method: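 Concentration-dependent caspase 3/7 activation is measured in human normal lung fibroblasts (MRC-5) following 16-hour treatment. AC50 values come from standard Hill-equation modeling of luminescence normalized to DMSO and 10 uM staurosporine.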

[15] = Cellular Toxicity (caspase-3) SK-N-SH (AID 661); conditions: SK-N-SH caspase-3 activation, qHTS; caspase-3 activation: at 91.7 µM (top of the series), DMSO as zero, staurosporine as full;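 note: 0% = DMSO basal and 100% = 10 µM staurosporine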
Summary of the method: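 Caspase 3/7 activation is measured as a luminescence increase from aminoluciferin released by substrate cleavage in SK-N-SH cells after 16 hr compound treatment; values are AC50 from concentration-response curves.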

[16] = Cellular Toxicity (caspase-3) H-4-II-E (AID 663);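 note: cells exposed to compound for 16 hr before readout; 0% = DMSO basal and 100% = 100 µM tamoxifen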
Summary of the method: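 Apoptosis induction is scored as increased luminescence from caspase 3/7 substrate cleavage in rat hepatoma H-4-II-E cells exposed to compound for 16 hr. Activity is scaled between DMSO and 100 uM tamoxifen.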

[17] = molecular target: Glucocorticoid receptor (Homo sapiens) (UniProt P04150); assay: GR-GFP Redistribution (AID 450;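 active = compounds whose dose series gives a full or clear partial fitted curve of increased nuclear translocation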; note: potency is the fitted concentration of half-maximal effect); conditions: U2OS GR-GFP nuclear translocation, laser cytometry, 2 h
Sequence of Glucocorticoid receptor (Homo sapiens) (P04150 whole entry, looked up, the tested form may be a part): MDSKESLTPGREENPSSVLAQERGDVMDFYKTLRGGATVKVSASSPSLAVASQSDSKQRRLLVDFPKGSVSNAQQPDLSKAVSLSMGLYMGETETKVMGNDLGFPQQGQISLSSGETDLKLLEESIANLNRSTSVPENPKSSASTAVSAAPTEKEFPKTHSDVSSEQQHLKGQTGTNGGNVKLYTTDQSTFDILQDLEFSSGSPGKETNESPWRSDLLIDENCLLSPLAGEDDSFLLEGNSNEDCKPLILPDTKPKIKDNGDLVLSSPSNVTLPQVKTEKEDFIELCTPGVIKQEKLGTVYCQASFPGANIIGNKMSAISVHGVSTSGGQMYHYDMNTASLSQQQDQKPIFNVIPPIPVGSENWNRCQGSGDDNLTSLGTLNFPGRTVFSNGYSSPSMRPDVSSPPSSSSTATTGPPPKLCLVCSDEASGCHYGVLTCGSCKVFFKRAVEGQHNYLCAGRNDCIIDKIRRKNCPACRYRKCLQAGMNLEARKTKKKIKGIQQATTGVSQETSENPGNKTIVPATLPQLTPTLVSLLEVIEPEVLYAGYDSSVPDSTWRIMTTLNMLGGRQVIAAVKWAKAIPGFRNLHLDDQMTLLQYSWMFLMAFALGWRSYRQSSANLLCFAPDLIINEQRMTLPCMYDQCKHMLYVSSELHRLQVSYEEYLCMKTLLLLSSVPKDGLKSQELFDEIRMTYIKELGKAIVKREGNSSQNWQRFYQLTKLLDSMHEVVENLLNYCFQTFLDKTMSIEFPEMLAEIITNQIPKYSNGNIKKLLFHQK

[18] = molecular target: Glucocorticoid receptor (Homo sapiens) (UniProt P04150); assay: GR-EFC Redistribution (AID 451; calls by dose curve; note: potency is the fitted concentration of half-maximal effect); conditions: CHO-K1 GR-EFC translocation, beta-gal luminescence, 2 h
Summary of the method: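 Translocation of GR-ED fusion to nuclear EA restores b-gal, read by luminescence after 1 h room-temperature detection. Engineered CHO-K1 biosensor cells, 1,000/well, exposed 2 h at 37 C to titrations up to 46 uM final.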

[19] = molecular target: 3',5'-cyclic-AMP phosphodiesterase 4B (Homo sapiens) (UniProt Q07343); assay: qHTS Assay for Inhibitors of PDE-IV (AID 607; active = well fitted activation curve with a large enough effect in the main read-out, with a control signal flat, not every such curve was filed as active; note: % of control where 0% means no effect)
Sequence of 3',5'-cyclic-AMP phosphodiesterase 4B (Homo sapiens) (Q07343 whole entry, looked up): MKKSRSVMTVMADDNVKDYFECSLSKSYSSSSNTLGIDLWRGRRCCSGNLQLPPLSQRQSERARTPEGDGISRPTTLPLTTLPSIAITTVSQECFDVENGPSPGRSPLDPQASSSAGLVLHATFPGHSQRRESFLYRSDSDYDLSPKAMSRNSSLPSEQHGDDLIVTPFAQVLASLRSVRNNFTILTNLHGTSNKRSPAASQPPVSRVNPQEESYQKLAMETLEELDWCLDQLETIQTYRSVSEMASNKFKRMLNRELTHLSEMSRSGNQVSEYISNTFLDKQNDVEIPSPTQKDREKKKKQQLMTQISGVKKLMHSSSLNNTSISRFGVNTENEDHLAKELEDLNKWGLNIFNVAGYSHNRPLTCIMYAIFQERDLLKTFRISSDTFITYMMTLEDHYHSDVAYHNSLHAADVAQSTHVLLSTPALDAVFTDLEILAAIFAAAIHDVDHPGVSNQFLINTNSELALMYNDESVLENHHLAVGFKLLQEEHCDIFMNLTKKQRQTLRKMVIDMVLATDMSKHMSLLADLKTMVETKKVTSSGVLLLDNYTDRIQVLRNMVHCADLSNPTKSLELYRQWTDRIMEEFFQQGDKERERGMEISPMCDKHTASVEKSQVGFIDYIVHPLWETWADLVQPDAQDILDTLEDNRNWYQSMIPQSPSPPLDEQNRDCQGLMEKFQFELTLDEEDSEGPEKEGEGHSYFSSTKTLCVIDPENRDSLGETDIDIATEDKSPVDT
Summary of the method: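 Cell-based read-out of cAMP via a modified cyclic nucleotide-gated channel and membrane potential dye (535/590 nm) in HEK293 cells expressing PDE4 endogenously. Compounds tested up to 22.9 uM final; 100 uM RO 20-1724 reference.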

C[C@H]1CC[C@@H]2[C@@H](C)[C@H]3[C@H](C[C@H]4[C@@H]5CC=C6CC(O[C@@H]7O[C@H](CO)[C@H](O)[C@H](O[C@@H]8O[C@H](CO)[C@@H](O)[C@H](O)[C@H]8O)[C@H]7O[C@H]7O[C@@H](C)[C@H](O)[C@@H](O)[C@H]7O)CC[C@]6(C)[C@H]5CC[C@]34C)N2C1 (stereo not given in full)
active: Potency [2] 31.6 µM | Potency [3] 31.6 µM | Potency [4] 31.6 µM | Potency [5] 31.6 µM | Potency [6] 31.6 µM | activity change, negative = cytotoxicity [7] -101% | Potency [8] 31.6 µM
inactive: outcome [1] | outcome [9] | Potency [10] | outcome [11] | outcome [12] | Potency [13] | Potency [14] | Potency [15] | outcome [16]

CN(N=O)c1ccc(O)c(O)c1
inactive: Potency [17] > 46 µM | Potency [18] > 46 µM | Potency [19]

ClC=C(Cl)Cl
inactive: outcome [1] | Potency [2] | Potency [3] | Potency [4] | Potency [5] | Potency [6] | Potency [7] | Potency [8] | outcome [9] | Potency [10] | outcome [11] | outcome [12] | Potency [13] | Potency [14] | Potency [15] | outcome [16]

C[C@]12CCC(=O)C[C@@H]1CC[C@@H]1[C@@H]2CC[C@]2(C)[C@@H](O)CC[C@@H]12
inactive: outcome [1] | Potency [2] | Potency [3] | Potency [4] | Potency [6] | Potency [7] | Potency [8] | outcome [9] | Potency [10] | outcome [11] | outcome [12] | Potency [13] | Potency [14] | Potency [15] | outcome [16]

C[C@H]1CCC[C@H](O)CCCCCc2cc(O)cc(O)c2C(=O)O1
inactive: outcome [1] | Potency [2] | Potency [4] | Potency [5] | Potency [7] | Potency [8] | outcome [9] | Potency [10] | outcome [11] | outcome [12] | Potency [13] | Potency [14] | Potency [15] | outcome [16]
active: activity change, negative = cytotoxicity [3] -108%

O=[N+]([O-])c1ccccc1
inactive: outcome [1] | Potency [2] | Potency [3] | Potency [4] | Potency [5] | Potency [6] | Potency [7] | Potency [8] | outcome [9] | Potency [10] | outcome [11] | outcome [12] | Potency [13] | Potency [14] | Potency [15] | outcome [16]

CCCCCCCCOC(=O)c1ccccc1C(=O)OCCCCCCCC
inactive: outcome [1] | Potency [2] | Potency [3] | Potency [4] | Potency [5] | Potency [6] | Potency [7] | Potency [8] | outcome [9] | Potency [10] | outcome [11] | outcome [12] | Potency [13] | Potency [14] | Potency [15] | outcome [16]

Oc1cc(Cl)c(Cl)cc1Cl
active: Potency [2] 25.1 µM
inactive: outcome [1] | Potency [3] | Potency [4] | Potency [5] | Potency [6] | Potency [7] | Potency [8] | outcome [9] | Potency [10] | outcome [11] | outcome [12] | Potency [13] | Potency [14] | Potency [15] | outcome [16]

[O]=[Cd]
inactive: Potency [2] | Potency [3] | Potency [4] | Potency [5] | Potency [6] | Potency [7] | Potency [8] | outcome [9] | Potency [10] | outcome [11] | outcome [12] | Potency [13] | Potency [14] | Potency [15] | outcome [16]

O=CC=O
inactive: outcome [1] | Potency [2] | Potency [4] | Potency [5] | Potency [7] | Potency [8] | outcome [9] | Potency [10] | outcome [11] | outcome [12] | Potency [13] | Potency [14] | Potency [15] | outcome [16]
active: Potency [3] 12.6 µM

C=CCN=C=S
inactive: outcome [1] | Potency [2] | Potency [3] | Potency [4] | Potency [5] | Potency [6] | Potency [7] | Potency [8] | outcome [9] | Potency [10] | outcome [11] | outcome [12] | Potency [13] | Potency [14] | Potency [15] | outcome [16]

O=C/C=C/c1ccccc1
active: Potency [3] 12.6 µM
inactive: outcome [1] | Potency [2] | Potency [4] | Potency [5] | Potency [6] | Potency [7] | Potency [8] | outcome [9] | Potency [10] | outcome [11] | outcome [12] | Potency [13] | Potency [14] | Potency [15] | outcome [16]
